This note sets out measurements from PubChem BioAssay (NCI).

Compounds without any hit were thinned out: in the full panel of roughly 83,000, 20% have a hit.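 The test compound was applied at a single concentration to cells in 96-well plates for 48 hours, and percent growth was recorded.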 A number with no mark means an inactive call. Active and inactive are the calls of the source. Rule for the calls: active = growth percent below 10; inactive = the rest.

Test systems include DU-145 prostate; K-562 leukemia; MALME-3M melanoma; MDA-MB-231 breast; RXF 393 renal; SF-268 CNS; SF-539 CNS; UACC-257 melanoma; M14 melanoma; SF-295 CNS.
Holding throughout (test): NCI-60 one-dose screen, 48 h (100 = growth as untreated, 0 = no growth, -100 = all killed)
Common to all, as to conditions: 10 µM unless noted

For the compound `O=C1C(Cl)=C(Nc2ccc(Nc3ccccc3)c(NC3=C(Cl)C(=O)c4ccccc4C3=O)c2)C(=O)c2ccccc21`, the growth in the experiment on DU-145 prostate was 104%; in the experiment on K-562 leukemia, 41.4%; in the experiment with MALME-3M melanoma, 39.4%; in the experiment on MDA-MB-231 breast, 58.5%; with RXF 393 renal, 74.3%; with SF-268 CNS, 72.7%. The growth with SF-539 CNS was 42.5%; with UACC-257 melanoma it was 79.8%; in the experiment with M14 melanoma it was 118%.

For the compound `CC(=O)CC(=O)OC/C=C(/C)CCC=C(C)C`, the growth in the experiment with DU-145 prostate is 111%; in the experiment on K-562 leukemia, 108%; in the experiment on MALME-3M melanoma, 121%; in the experiment with MDA-MB-231 breast, 109%; in the experiment with RXF 393 renal, 98%; in the experiment with SF-268 CNS, 106%. Also, the values for the growth in the experiment on SF-539 CNS, in the experiment with UACC-257 melanoma and in the experiment on M14 melanoma were 97%, 106% and 101%, respectively.

As to `CCOc1ccccc1/C=N\N=C(N/N=C/c1ccccc1OCC)N/N=C/c1ccccc1OCC`, the growth in the experiment with DU-145 prostate was 16.1%; in the experiment with K-562 leukemia, 21.4%; in the experiment on MALME-3M melanoma, 24.1%; in the experiment with MDA-MB-231 breast, 9.5% (active); in the experiment with RXF 393 renal, 19.2%; with SF-295 CNS, 9.61% (active). Moreover, the growth was 7.38% (active) with UACC-257 melanoma and 32.3% with M14 melanoma.

Take `O=C(c1ccccc1)c1ccccc1-c1ccccc1`: the growth in the experiment with DU-145 prostate is 51.1%; in the experiment with K-562 leukemia it was 14.5%; in the experiment on MALME-3M melanoma, 49.4%; with MDA-MB-231 breast it was 42.1%; in the experiment on SF-268 CNS, 45.4%; with SF-295 CNS, 17.1%. Moreover, the growth in the experiment on SF-539 CNS is 20.4%; in the experiment on UACC-257 melanoma, 55.4%; in the experiment with M14 melanoma, 0.878% (active).

Consider `CC#Cc1nc(Nc2cc(C)[nH]n2)c2ccccc2n1`, for which the growth was -4.22% [100 µM] (active) in the experiment on DU-145 prostate; 9.48% [100 µM] (active) in the experiment with K-562 leukemia; -45.3% [100 µM] (active) in the experiment with MALME-3M melanoma; -34.5% [100 µM] (active) in the experiment with MDA-MB-231 breast; -51% [100 µM] (active) in the experiment on RXF 393 renal; -72.5% [100 µM] (active) in the experiment on SF-268 CNS. In addition, the growth with SF-539 CNS is 1.15% [100 µM] (active); in the experiment on UACC-257 melanoma, -19.9% [100 µM] (active); with M14 melanoma, -27.3% [100 µM] (active).

`COC(=O)[C@H](Cc1cn(C)cn1)NC(=O)[C@@H](NC(=O)Nc1cc(C(F)(F)F)cc(C(F)(F)F)c1)C(C)(C)C`: the growth in the experiment with DU-145 prostate was -92.3% [100 µM] (active); in the experiment on K-562 leukemia, -12.5% [100 µM] (active); in the experiment with MALME-3M melanoma, -86.9% [100 µM] (active); with MDA-MB-231 breast it was -89.6% [100 µM] (active); in the experiment with RXF 393 renal, -87.4% [100 µM] (active); in the experiment with SF-268 CNS, -90.4% [100 µM] (active). The growth in the experiment with SF-539 CNS was -84.4% [100 µM] (active); with UACC-257 melanoma, -74.2% [100 µM] (active); in the experiment with M14 melanoma, -85.2% [100 µM] (active).

For `CSCc1ncc(-c2ccc(C(F)(F)F)cc2)c(NC2CCCCCC2)n1`, the growth was 71.4% [25 µM] in the experiment with DU-145 prostate; 29.3% [25 µM] with K-562 leukemia; 68.8% [25 µM] in the experiment with MALME-3M melanoma; 56.2% [25 µM] in the experiment with MDA-MB-231 breast; 75.4% [25 µM] in the experiment with RXF 393 renal; 75.5% [25 µM] in the experiment with SF-268 CNS. The values for the growth in the experiment with SF-539 CNS, in the experiment on UACC-257 melanoma and in the experiment with M14 melanoma were 93.8% [25 µM], 74.1% [25 µM] and 67.4% [25 µM], respectively.

Regarding `O=C(O)COc1ccc([N+](=O)[O-])cc1Cl`, the growth with DU-145 prostate was 118%; in the experiment with K-562 leukemia, 99.5%; in the experiment on MALME-3M melanoma, 107%; in the experiment with MDA-MB-231 breast it was 115%; with RXF 393 renal, 108%; in the experiment on SF-268 CNS it was 109%. Also, the growth with SF-539 CNS is 98%; in the experiment with UACC-257 melanoma, 91.6%; with M14 melanoma it was 107%.

Regarding `C=CCNCCC#N`, the growth in the experiment on DU-145 prostate is 113%; in the experiment on K-562 leukemia it was 109%; with MALME-3M melanoma, 114%; in the experiment with MDA-MB-231 breast, 119%; in the experiment with RXF 393 renal, 109%; in the experiment on SF-268 CNS, 112%. Besides, the growth in the experiment with SF-539 CNS was 107%; with UACC-257 melanoma it was 111%; in the experiment on M14 melanoma it was 101%.

Consider `COC(=O)[C@H](Cc1cn(C)cn1)NC(=O)[C@H](Cc1c[nH]c2ccccc12)NC(=O)Nc1cc(C(F)(F)F)cc(C(F)(F)F)c1`, for which the growth with DU-145 prostate was -88.1% [100 µM] (active); with K-562 leukemia, -59.3% [100 µM] (active); in the experiment on MALME-3M melanoma, -70.2% [100 µM] (active); in the experiment with MDA-MB-231 breast, -92.4% [100 µM] (active); in the experiment on RXF 393 renal it was -81.2% [100 µM] (active); with SF-268 CNS, -79.9% [100 µM] (active). For the same compound, the growth with SF-539 CNS was -69.1% [100 µM] (active); in the experiment on UACC-257 melanoma it was -67.6% [100 µM] (active); with M14 melanoma, -83.8% [100 µM] (active).

As to `N=C(N)N=Nc1ccc(NN=C(N)N)cc1`, the growth with DU-145 prostate was 95.4%; with K-562 leukemia it was 96.2%; in the experiment with MALME-3M melanoma it was 138%; in the experiment on MDA-MB-231 breast it was 86.2%; in the experiment on RXF 393 renal, 81.6%; with SF-295 CNS it was 101%. Further, the growth in the experiment on UACC-257 melanoma is 94%; with M14 melanoma, 78.6%.

Consider `COC(=O)[C@H](Cc1cn(C)cn1)NC(=O)[C@H](CC(=O)OCc1ccccc1)NC(=O)Nc1cc(C(F)(F)F)cc(C(F)(F)F)c1`, for which the growth with DU-145 prostate was -94.5% [100 µM] (active); in the experiment on K-562 leukemia, -60.2% [100 µM] (active); in the experiment on MALME-3M melanoma it was -94.4% [100 µM] (active); in the experiment with MDA-MB-231 breast it was -93% [100 µM] (active); in the experiment on RXF 393 renal, -81.8% [100 µM] (active); in the experiment with SF-268 CNS, -91.4% [100 µM] (active). The growth in the experiment with SF-539 CNS is -94.6% [100 µM] (active); in the experiment with UACC-257 melanoma, -94.9% [100 µM] (active); with M14 melanoma, -93.6% [100 µM] (active).
